This note sets out measurements from PubChem BioAssay (NCATS).

In experiment [1] the target is Lysosomal acid glucosylceramidase (Homo sapiens) (UniProt P04062). Nature of the experiment: Glucocerebrosidase-p2 (AID 348; in the data active = potency below about 10 µM; note: potency is the fitted concentration of half-maximal effect). The conditions noted are these: purified GBA, blue fluorogenic substrate, 40 min. The procedure, abridged:
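Normal human glucocerebrosidase (0.2 nM) with blue fluorogenic substrate (80 uM final) in citrate/phosphate pH 5.9 with 10mM sodium taurocholate, 0.01% tween-20; 40 min RT, NaOH/glycine stop; fluorescence Ex 365/Em 440; AC50 from a titration from 0.6 nM upwards.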

The nature of experiment [2]: AP1 Signaling Pathway (AID 357).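 Note: ME-180 reporter cells stimulated with EGF at its EC50 level; % is set by controls: 0 for no effect and ±100 for the full control effect.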 The settings on record: ME-180 AP-1-bla reporter, EGF-induced, beta-lactamase ratio, 5 h; at 7.69 µM (top of the series) unless noted. The essentials:
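Read-out was the 460nm/530nm emission ratio (excitation 405nm) after CCF4 loading for 2.5 hours at room temperature. Cells carried an AP-1-driven beta-lactamase reporter, were stimulated with EC50 EGF plus compound for 5 hours, and AC50 values came from titrations.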

Experiment [3] can be described thus: NFAT Signaling Pathway (AID 444).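 Note: carbachol stimulus at about its EC50 of 1 µM final; % is set by controls: 0 for no effect and ±100 for the full control effect.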 The settings on record: Jurkat NFAT-bla M1, carbachol, beta-lactamase ratio, 5 h; at 7.69 µM (top of the series) unless noted. The procedure, abridged: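 Jurkat cells with NFAT-driven β-lactamase reporter and co-expressed M1 receptor, stimulated with carbachol (final 1 uM, ~EC50), compound titration, 5 h at 37 °C. CCF4 loaded 1 h at RT; 460/530 nm ratio gave %activity and AC50.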

The nature of experiment [4]: Stat Signaling Pathway (AID 446).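 Note: ME-180 cervical cancer cells given 40 pM IL-6 alongside compound; SIE-controlled beta-lactamase reporter measured as 460/530 nm FRET emission ratio; % is set by controls: 0 for no effect and ±100 for the full control effect.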 The conditions noted are these: ME-180 SIE beta-lactamase reporter, IL-6 stimulated, 5 h; at 7.69 µM (top of the series) unless noted. The essentials: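 FRET read-out (405 nm excitation, 460/530 nm emission) of a beta-lactamase reporter under a STAT-inducible element in ME-180 cervical carcinoma cells. Cells with compound receive 40 pM IL-6 for 5 h. Values are normalised to AC90 stimulation and AC90 JAK-inhibitor controls.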

For experiment [5], the target named is Glucocorticoid receptor (Homo sapiens) (UniProt P04150). Kind of experiment: GR-GFP Redistribution (AID 450;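 active = compounds whose dose series gives a full or clear partial fitted curve of increased nuclear translocation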; note: potency is the fitted concentration of half-maximal effect). The settings on record: U2OS GR-GFP nuclear translocation, laser cytometry, 2 h.
Experiment [6] has the same target. Nature of the experiment: GR-EFC Redistribution (AID 451; calls by dose curve; note: potency is the fitted concentration of half-maximal effect). The conditions noted are these: CHO-K1 GR-EFC translocation, beta-gal luminescence, 2 h. The procedure, abridged:
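CHO-K1 cells expressing nuclear EA and GR-ED fragments of b-gal; compounds titrated up to 46 uM final, 2 h at 37 C. GR nuclear translocation read as complemented b-gal luminescence after 1 h RT detection.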

Experiment [7] addresses Mitogen-activated protein kinase 10 (Mus musculus) (UniProt Q61831). Kind of experiment: JNK3 AlphaScreen Assay (AID 530).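 Note: kinase came from lysate of stimulated human HepG2 cells; signal reports phosphorylation of biotinylated GST-cJun 1-79 at Ser73 with 10 µM ATP; % is set by controls: 0 for no effect and ±100 for the full control effect.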 The settings on record: JNK3 lysate, c-Jun phosphorylation; series mostly up to 11.4 µM. The essentials:
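HepG2 lysate (IL-1b/TNFa pre-activated) + biotin-GST-cJun 1-79 + anti-pSer73 cJun; cpd titration, 15 min RT; ATP 10 uM start; Tris pH 7.6, MgCl2, DTT, vanadate; beads in EDTA buffer; AlphaScreen.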
In general terms: Bead proximity is the source of the signal in Alpha formats.

Experiment [8] concerns the target 3',5'-cyclic-AMP phosphodiesterase 4B (Homo sapiens) (UniProt Q07343). Nature of the experiment: qHTS Assay for Inhibitors of PDE-IV (AID 607; active = well fitted activation curve with a large enough effect in the main read-out, with a control signal flat, not every such curve was filed as active; note: % of control where 0% means no effect). The settings on record: HEK293 ACTOne CNG channel cells, membrane potential fluorescence; series mostly up to 22.9 µM. The essentials:
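Cell-based read-out of cAMP via a modified cyclic nucleotide-gated channel and membrane potential dye (535/590 nm) in HEK293 cells expressing PDE4 endogenously. Compounds tested up to 22.9 uM final; 100 uM RO 20-1724 reference.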
(In qHTS, concentration-response curves come from the screen itself.)

For experiment [9], the target named is Cytochrome P450 3A4 (Homo sapiens) (UniProt P08684). Kind of experiment: qHTS Assay for Activators of Cytochrome P450 3A4 (AID 885; active = well fitted curve in the direction sought with a large enough effect; an effect the other way counts as inactive or inconclusive; note: nearly all actives have a fitted effect of over 65% in size). The settings on record: recombinant CYP3A4, Luciferin-PPXE luminescence, 60 min; series mostly up to 11.4 µM. The essentials: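 Luminescent readout of luciferin formed from 25 uM Luciferin-PPXE (KM level) by 20 nM CYP3A4 in 200 mM KPO4, with 60 min NADPH-driven reaction at room temperature after 10 min compound exposure. Ketoconazole (57 uM) defined 100% inhibition.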

The target in experiment [10] is Cytochrome P450 2D6 (Homo sapiens) (UniProt P10635). Kind of experiment: qHTS Assay for Inhibitors and Substrates of Cytochrome P450 2D6 (AID 891; active = well fitted curve in the direction sought with a large enough effect; an effect the other way counts as inactive or inconclusive; note: nearly all actives have a fitted effect of over 60% in size; note: potency is the fitted concentration of half-maximal effect). The conditions noted are these: recombinant CYP2D6, luciferin-ME EGE luminescence; series mostly up to 11.4 µM. The essentials: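 Luminescent read-out of luciferin formed by 5 nM human CYP2D6 demethylating 30 uM Luciferin-ME EGE (Km level) over 60 min at room temperature after NADPH regeneration addition. Data normalized to full inhibition by 1.43 uM quinidine.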

The target in experiment [11] is Cytochrome P450 2C19 (Homo sapiens) (UniProt P33261). Nature of the experiment: qHTS Assay for Inhibitors and Substrates of Cytochrome P450 2C19 (AID 899; active = well fitted curve in the direction sought with a large enough effect; an effect the other way counts as inactive or inconclusive; note: nearly all actives have a fitted effect of over 60% in size; note: potency is the fitted concentration of half-maximal effect). The settings on record: recombinant CYP2C19, luciferin-H EGE luminescence; series mostly up to 11.4 µM. The essentials: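 5 nM human CYP2C19 with 10uM Luciferin-H EGE (at KM) in 50mM KPO4, compound preincubated 10 min at 37C, then NADPH regeneration for 60 min at 37C. Luciferin read by luminescence after detection reagent; normalized to 57uM ketoconazole as full inhibition.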

A short description of experiment [12]: qHTS Assay for Identification of Small Molecule Agonists for Hypoxia Response Element Signaling Pathway (AID 914; active = well fitted activation curve with a large enough effect in the signal ratio, with a control signal flat, not every such curve was filed as active; the % refers to the signal ratio; note: % of control where 0% means no effect). The conditions noted are these: ME-180 (cervical carcinoma) HRE-bla reporter, beta-lactamase ratio, CoCl2, 17 h; activation: stronger effect = higher value. The procedure, abridged: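 In Opti-MEM containing 0.5% dialyzed FBS and 10 mM HEPES, ME-180 HRE-bla cells received a compound titration and EC50 CoCl2. They were incubated 17 hours, then CCF4-loaded 2.5 hours at room temperature before ratio reading.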

Values without a mark were called inactive. Inconclusive results are not listed. The source made the active and inactive calls. Unless noted, calls come from the whole dose curve; as a rule, active = well fitted curve in either direction with a large enough effect (not every such curve was filed as active); inconclusive = small, poorly fitted or top-dose-only effect, or another doubt; inactive = flat fitted curve, though single readings scatter.

Lysosomal acid glucosylceramidase (Homo sapiens), sequence (P04062 whole entry, looked up): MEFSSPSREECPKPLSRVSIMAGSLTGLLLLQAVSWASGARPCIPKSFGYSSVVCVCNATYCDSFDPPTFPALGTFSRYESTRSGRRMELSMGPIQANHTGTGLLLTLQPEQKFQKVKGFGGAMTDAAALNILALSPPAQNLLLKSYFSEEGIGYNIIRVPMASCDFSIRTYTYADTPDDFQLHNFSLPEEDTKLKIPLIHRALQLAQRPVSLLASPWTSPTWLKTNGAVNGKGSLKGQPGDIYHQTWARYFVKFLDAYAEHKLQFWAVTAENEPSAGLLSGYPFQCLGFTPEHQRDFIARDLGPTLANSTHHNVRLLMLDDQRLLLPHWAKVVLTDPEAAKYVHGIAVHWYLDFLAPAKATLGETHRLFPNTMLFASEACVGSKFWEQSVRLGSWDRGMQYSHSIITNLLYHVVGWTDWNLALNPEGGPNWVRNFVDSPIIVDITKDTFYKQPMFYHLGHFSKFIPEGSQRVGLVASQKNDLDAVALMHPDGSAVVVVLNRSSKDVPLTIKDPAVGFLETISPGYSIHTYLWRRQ
Cytochrome P450 2C19 (Homo sapiens), sequence (P33261 whole entry, looked up): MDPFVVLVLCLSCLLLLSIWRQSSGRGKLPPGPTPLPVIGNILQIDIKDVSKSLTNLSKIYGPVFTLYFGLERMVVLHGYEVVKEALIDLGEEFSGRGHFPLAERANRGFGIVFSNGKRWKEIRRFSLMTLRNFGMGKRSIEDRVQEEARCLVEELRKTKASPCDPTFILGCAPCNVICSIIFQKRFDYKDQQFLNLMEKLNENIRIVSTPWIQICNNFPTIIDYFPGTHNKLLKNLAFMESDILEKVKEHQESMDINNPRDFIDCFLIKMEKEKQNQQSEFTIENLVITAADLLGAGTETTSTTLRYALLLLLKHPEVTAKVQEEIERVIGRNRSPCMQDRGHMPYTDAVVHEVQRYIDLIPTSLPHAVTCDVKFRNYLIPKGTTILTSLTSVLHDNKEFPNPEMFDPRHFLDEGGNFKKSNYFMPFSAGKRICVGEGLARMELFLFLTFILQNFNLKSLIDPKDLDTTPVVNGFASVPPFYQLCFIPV
Cytochrome P450 3A4 (Homo sapiens), sequence (P08684 whole entry, looked up): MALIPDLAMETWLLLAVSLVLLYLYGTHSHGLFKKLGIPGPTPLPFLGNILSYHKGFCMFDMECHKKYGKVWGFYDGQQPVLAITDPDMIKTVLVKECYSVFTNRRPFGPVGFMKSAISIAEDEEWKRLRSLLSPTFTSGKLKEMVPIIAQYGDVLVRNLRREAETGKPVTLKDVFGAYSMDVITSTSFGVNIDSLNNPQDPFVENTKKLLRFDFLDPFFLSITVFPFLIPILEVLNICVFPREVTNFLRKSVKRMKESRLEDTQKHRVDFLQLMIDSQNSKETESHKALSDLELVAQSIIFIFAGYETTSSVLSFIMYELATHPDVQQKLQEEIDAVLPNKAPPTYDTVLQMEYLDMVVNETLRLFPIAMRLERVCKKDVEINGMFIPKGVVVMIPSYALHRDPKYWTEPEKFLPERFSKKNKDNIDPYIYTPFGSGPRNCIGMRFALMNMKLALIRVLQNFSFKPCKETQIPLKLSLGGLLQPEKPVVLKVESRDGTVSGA
Glucocorticoid receptor (Homo sapiens), sequence (P04150 whole entry, looked up): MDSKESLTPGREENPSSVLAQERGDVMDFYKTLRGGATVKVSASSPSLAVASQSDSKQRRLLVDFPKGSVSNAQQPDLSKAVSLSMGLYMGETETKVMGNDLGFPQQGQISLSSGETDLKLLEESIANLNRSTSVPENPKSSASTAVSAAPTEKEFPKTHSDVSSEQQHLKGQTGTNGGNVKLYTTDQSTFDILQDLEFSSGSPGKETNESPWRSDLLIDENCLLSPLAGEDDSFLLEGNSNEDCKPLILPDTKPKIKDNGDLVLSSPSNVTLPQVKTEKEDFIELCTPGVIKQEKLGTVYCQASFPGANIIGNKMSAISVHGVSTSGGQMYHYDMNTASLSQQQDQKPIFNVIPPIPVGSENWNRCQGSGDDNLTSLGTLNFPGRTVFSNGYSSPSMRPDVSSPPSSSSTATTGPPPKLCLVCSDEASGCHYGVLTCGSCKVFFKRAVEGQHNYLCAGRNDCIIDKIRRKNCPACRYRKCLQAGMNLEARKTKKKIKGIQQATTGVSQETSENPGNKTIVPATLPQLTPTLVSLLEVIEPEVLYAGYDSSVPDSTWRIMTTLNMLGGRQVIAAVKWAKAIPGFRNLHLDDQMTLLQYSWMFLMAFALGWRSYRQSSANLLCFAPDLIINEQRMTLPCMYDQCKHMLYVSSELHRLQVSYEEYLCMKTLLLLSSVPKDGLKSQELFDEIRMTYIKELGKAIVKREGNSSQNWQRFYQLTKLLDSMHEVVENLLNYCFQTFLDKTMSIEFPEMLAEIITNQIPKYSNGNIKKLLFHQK
3',5'-cyclic-AMP phosphodiesterase 4B (Homo sapiens), sequence (Q07343 whole entry, looked up): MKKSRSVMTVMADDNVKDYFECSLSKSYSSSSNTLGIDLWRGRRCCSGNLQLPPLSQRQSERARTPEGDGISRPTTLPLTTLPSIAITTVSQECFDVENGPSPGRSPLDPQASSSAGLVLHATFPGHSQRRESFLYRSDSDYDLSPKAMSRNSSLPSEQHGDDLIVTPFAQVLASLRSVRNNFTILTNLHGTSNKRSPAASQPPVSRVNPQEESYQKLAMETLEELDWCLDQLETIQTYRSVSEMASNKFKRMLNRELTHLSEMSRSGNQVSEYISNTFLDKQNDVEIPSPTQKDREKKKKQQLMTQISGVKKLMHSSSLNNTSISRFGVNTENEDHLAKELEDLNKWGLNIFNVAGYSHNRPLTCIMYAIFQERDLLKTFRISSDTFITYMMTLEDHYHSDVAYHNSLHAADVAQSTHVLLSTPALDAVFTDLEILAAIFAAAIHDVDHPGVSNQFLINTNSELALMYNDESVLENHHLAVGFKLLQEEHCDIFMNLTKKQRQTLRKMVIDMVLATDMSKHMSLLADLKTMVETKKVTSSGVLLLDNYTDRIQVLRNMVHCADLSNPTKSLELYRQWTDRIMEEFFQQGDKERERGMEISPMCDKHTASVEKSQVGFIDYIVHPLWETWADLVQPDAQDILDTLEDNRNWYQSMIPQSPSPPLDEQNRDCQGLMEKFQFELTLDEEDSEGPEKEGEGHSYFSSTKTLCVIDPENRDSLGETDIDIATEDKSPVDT
Cytochrome P450 2D6 (Homo sapiens), sequence (P10635 whole entry, looked up): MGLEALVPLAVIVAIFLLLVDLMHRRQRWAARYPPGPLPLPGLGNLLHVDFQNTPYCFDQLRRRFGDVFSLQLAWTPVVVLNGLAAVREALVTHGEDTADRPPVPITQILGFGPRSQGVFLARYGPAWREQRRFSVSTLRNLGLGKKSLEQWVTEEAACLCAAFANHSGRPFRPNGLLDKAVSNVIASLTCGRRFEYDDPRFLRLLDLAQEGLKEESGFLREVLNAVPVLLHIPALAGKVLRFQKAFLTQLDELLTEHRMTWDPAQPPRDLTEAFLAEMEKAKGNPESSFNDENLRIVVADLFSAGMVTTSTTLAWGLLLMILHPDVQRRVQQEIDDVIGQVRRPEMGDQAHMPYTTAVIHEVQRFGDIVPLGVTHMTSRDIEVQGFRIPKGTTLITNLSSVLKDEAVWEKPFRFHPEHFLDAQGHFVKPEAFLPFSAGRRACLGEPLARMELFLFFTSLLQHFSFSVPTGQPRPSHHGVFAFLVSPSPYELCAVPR

Consider `S[C@@H]1CCCN(Cc2ccccc2)C1`, for which the Potency in [1] is over 11.4 µM; in experiment [5], over 46 µM; in experiment [6], over 9.22 µM; in experiment [10] it was 0.794 µM (active); in experiment [11], 3.16 µM (active). For the same compound, the activity change, negative = inhibition was 1.2% in experiment [2] and -16.1% in experiment [3]. Moreover, in [4], the activity, negative = inhibition was 2.98%. In addition, the Potency result in [7], in experiment [8] and in experiment [9] was “inactive” each time.
Take `COc1cc2c(cc1OC)C(CCN)=NCC2`: the values for the Potency in experiment [1], in [5] and in experiment [6] were over 11.4 µM, over 46 µM and over 9.22 µM, respectively. Further, the activity change, negative = inhibition in [2] was 7.92%; in [3], -11.2%. The activity, negative = inhibition in experiment [4] was 8.17%. Moreover, the Potency entry in [7], in experiment [8], in experiment [9] and in [11] was “inactive” each time.
Turning to `CN(C)Cc1c[nH]c2nc[nH]c(=O)c12`, the Potency is over 11.4 µM in experiment [1], over 46 µM in [5] and over 9.22 µM in [6]. For the same compound, the activity change, negative = inhibition in experiment [2] was 1.16%; in [3], -5.56%. Moreover, the activity, negative = inhibition in experiment [4] is 1.72%. Besides, the Potency result in [7], in experiment [8] and in [10] was “inactive” throughout.
`Cn1c(=O)c(CCc2ccccc2)nc2cnc(N3CCNCC3)nc21`: the Potency is over 11.4 µM in experiment [1], over 9.22 µM in experiment [5] and over 46 µM in [6]. Also, the activity change, negative = inhibition was -6.16% in experiment [2] and 8.46% in experiment [3]. Moreover, the activity, negative = inhibition in [4] was 11.7%. In addition, the Potency result in [7], in experiment [8] and in [9] was “inactive” in each case.
For `CC1(C)N=C(N)N=C(N)N1c1cccc(OCc2cccc(N)c2)c1`, the Potency in [1] is over 11.4 µM; in experiment [5], over 46 µM; in experiment [6], over 9.22 µM; in [10] it was 2.51 µM (active). Further, the values for the activity change, negative = inhibition in experiment [2] and in [3] were 11.8% and -27.5%, respectively. Also, in experiment [4], the activity, negative = inhibition was -3.01%. The Potency entry in experiment [7] and in experiment [8] was “inactive” in each case.
Take `O=C(O)[C@@H](Br)[C@@H](Br)c1ccccc1[N+](=O)[O-]`: the Potency in [1] was over 11.4 µM; in experiment [5] it was over 46 µM; in experiment [6], over 9.22 µM. Besides, the activity change, negative = inhibition in experiment [2] is 3.89%; in experiment [3], 10.2%. For the same compound, in experiment [4], the activity, negative = inhibition was -0.793%. For the same compound, the Potency entry in experiment [7] and in [8] was “inactive” throughout. Moreover, in experiment [12], the activation is 6.66%.
With `c1ccc(CCN2CCN=C2Cc2ccccc2)cc1`, the Potency in [1] is over 11.4 µM; in [5], over 46 µM; in experiment [6], over 9.22 µM; in [10], 0.126 µM (active). For the same compound, the activity change, negative = inhibition in experiment [2] was 6.53%; in [3], -21.9%. In experiment [4], the activity, negative = inhibition is 14.6%. Besides, the Potency entry in experiment [7] and in [8] was “inactive” each time.
As for `CC(C)=C[C@H]1[C@@H](C(=O)Oc2ccccc2C(C)C)C1(C)C`, the Potency in [1] was over 11.4 µM; in [5], over 46 µM; in experiment [6], over 9.22 µM; in experiment [11], 1.26 µM (active). Moreover, the activity change, negative = inhibition in [2] was 9.15%; in experiment [3], 3.56%. In [4], the activity, negative = inhibition was 6.13%. The Potency result in experiment [7] and in experiment [8] was “inactive” throughout.
Regarding `c1ccc(-c2nnn(CCN3CCCCC3)n2)cc1`, the Potency in experiment [1] is over 11.4 µM; in experiment [5] it was over 46 µM; in [6], over 9.22 µM; in experiment [11] it was 1.26 µM (active). Moreover, the activity change, negative = inhibition in experiment [2] was 10.5%; in experiment [3], -5.15%. Besides, in [4], the activity, negative = inhibition is 1.18%. The Potency result in [7] and in experiment [8] was “inactive” throughout. For the same compound, the activation in experiment [12] is -4.81%.
Take `c1cncc(CNCc2cccnc2)c1`: the Potency is over 11.4 µM in [1], over 46 µM in experiment [5] and over 9.22 µM in [6]. In addition, the results for the activity change, negative = inhibition in [2] and in [3] were -1.94% and 2.26%, respectively. In experiment [4], the activity, negative = inhibition was 12.4%. In addition, the Potency entry in experiment [7], in experiment [8] and in [10] was “inactive” throughout.
In the case of `NC[C@@H](O)CSCc1ccc(Cl)cc1`, the Potency is over 11.4 µM in [1], over 46 µM in [5], over 9.22 µM in experiment [6] and 3.16 µM (active) in experiment [10]. In addition, the activity change, negative = inhibition was -2.84% in experiment [2] and 21.3% in [3]. In experiment [4], the activity, negative = inhibition was 0.417%. In addition, the Potency result in experiment [7] and in experiment [8] was “inactive” in each case.
Consider `COc1ccc(-c2nc3cnc(Oc4ccccc4)nc3n(C3CC3)c2=O)cc1`, for which the Potency in experiment [1] was over 11.4 µM; in [5], over 9.22 µM; in [6], over 46 µM. For the same compound, the activity change, negative = inhibition in experiment [2] was -23.1%; in experiment [3] it was 15.1%. For the same compound, the activity, negative = inhibition in experiment [4] was 4.9%. Moreover, the Potency result in experiment [7], in experiment [8] and in experiment [9] was “inactive” each time.
`CCN1CCC(O)([C@H](C(=O)O)c2ccccc2)CC1`: the Potency in experiment [1] was over 11.4 µM; in [5] it was over 46 µM; in [6], over 9.22 µM. Moreover, the activity change, negative = inhibition in experiment [2] was -5.97%; in [3] it was 16.2%. Besides, in experiment [4], the activity, negative = inhibition was 16.9%. Moreover, the Potency result in experiment [7] and in [8] was “inactive” each time. Also, the activation in experiment [12] was -12.7%.
On to `OCCCNCc1ccncc1`, for which the Potency is over 11.4 µM in experiment [1], over 46 µM in experiment [5] and over 9.22 µM in [6]. Besides, the values for the activity change, negative = inhibition in experiment [2] and in experiment [3] were -2.93% and 5.43%, respectively. Besides, the activity, negative = inhibition in experiment [4] is -6.9%. Further, the Potency entry in [7] and in experiment [8] was “inactive” throughout. Also, the activation in experiment [12] was 1.84%.
In the case of `Nc1nc(C(=O)O)c(N=Nc2ccccc2)c(=O)[nH]1`, the results for the Potency in experiment [1], in [5] and in experiment [6] were over 11.4 µM, over 46 µM and over 9.22 µM, respectively. The activity change, negative = inhibition is 4.49% in experiment [2] and -22.9% in experiment [3]. Further, in experiment [4], the activity, negative = inhibition is 7.24%. Moreover, in experiment [8], the Potency result is “inactive”.
